Measured values taken from publication PMC7862700, “An all-to-all approach to the identification of sequence-specific readers for epigenetic DNA modifications on cytosine”.

Assays:
Experiment in all cases: DAPPL (digital affinity profiling via proximity ligation, sequencing); 10 mM Tris-HCl pH 7.5, 50 mM NaCl, 1 mM DTT, 4% glycerol, room temperature, 30 min; GST-TFs on glutathione beads, 16-mer random dsDNA library, 0.1% formaldehyde crosslink after washing; high values mean tight binding
FLI1 = biological target: T1, FLI1 (Homo sapiens, UniProt Q01543 1-452); settings: protein: recombinant; tags: N-terminal GST; dsDNA, one strand shown
T1 sequence: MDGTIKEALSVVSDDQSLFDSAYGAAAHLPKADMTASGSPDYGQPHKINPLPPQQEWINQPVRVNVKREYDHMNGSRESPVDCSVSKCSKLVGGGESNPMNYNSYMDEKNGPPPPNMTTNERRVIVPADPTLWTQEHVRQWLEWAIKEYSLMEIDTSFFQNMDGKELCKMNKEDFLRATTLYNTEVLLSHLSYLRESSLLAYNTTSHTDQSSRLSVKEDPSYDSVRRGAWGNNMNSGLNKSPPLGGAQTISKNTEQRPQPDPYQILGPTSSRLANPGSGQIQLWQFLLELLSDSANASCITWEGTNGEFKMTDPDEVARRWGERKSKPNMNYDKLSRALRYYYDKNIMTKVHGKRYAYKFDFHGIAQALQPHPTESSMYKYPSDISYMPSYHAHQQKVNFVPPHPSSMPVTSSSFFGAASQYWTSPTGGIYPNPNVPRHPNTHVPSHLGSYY
How it was run: (§1)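 A tag-only sample was pooled with DNA-barcoded human transcription factors that had been expressed in yeast as GST fusions and captured on glutathione beads. The pools were incubated for 30 min at room temperature with 200 nmole of a random double-stranded 16-mer DNA library in Tris/NaCl/DTT/glycerol buffer, then washed, crosslinked with 0.1% formaldehyde, proximity-ligated (BsaI/T4 ligase, 1 h, 37 °C), PCR-amplified and sequenced on an Illumina NextSeq500. Binding signal is each hexamer's read frequency for a factor divided by its frequency for the tag-only sample.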

ELK1 = biological target: T2, ELK1 (Homo sapiens, UniProt P19419 1-428); settings: protein: recombinant; tags: N-terminal GST; dsDNA, one strand shown
T2 sequence: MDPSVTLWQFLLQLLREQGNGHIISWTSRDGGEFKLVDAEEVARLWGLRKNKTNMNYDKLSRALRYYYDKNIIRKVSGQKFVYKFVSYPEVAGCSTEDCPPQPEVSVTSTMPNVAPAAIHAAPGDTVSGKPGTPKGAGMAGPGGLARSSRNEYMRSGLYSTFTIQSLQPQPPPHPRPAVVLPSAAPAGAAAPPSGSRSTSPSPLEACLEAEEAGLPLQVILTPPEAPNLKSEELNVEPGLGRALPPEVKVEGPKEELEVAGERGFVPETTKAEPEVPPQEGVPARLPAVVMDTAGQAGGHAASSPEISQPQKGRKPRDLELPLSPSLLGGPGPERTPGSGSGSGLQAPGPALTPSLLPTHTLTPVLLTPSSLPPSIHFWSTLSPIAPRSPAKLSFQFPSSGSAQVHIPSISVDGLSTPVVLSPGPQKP
How it was run: as §1

GABPA = biological target: T3, GABPA (Homo sapiens, UniProt Q06546 1-454); settings: protein: recombinant; tags: N-terminal GST; dsDNA, one strand shown
T3 sequence: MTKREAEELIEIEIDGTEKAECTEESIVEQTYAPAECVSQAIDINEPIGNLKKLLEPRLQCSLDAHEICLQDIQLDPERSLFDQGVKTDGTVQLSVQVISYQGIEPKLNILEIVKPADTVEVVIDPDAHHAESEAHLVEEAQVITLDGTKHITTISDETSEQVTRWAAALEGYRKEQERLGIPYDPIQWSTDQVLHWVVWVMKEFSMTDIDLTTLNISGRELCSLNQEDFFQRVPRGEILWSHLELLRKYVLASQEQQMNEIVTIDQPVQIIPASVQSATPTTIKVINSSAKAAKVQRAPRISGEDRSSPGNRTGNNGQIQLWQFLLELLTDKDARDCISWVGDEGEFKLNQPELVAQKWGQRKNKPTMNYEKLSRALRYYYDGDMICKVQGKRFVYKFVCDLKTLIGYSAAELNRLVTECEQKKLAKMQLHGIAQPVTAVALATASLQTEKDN
How it was run: as §1

ERG = biological target: T4, ERG (Homo sapiens, UniProt P11308 1-479); settings: protein: recombinant; tags: N-terminal GST; dsDNA, one strand shown
T4 sequence: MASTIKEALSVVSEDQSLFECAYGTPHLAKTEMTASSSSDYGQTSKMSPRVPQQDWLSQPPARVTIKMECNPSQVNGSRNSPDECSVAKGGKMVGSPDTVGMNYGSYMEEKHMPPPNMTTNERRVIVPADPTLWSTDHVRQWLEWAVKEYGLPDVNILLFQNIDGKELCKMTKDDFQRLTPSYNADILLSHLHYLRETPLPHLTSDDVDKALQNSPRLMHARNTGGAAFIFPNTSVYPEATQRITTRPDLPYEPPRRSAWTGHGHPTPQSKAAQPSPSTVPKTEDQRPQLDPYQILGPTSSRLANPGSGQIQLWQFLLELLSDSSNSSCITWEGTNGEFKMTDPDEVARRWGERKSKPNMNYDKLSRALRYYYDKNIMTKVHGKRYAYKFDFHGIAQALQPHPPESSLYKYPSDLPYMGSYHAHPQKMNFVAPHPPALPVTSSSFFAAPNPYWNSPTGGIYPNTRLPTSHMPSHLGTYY
How it was run: as §1

ELF1 = ELF1 (Homo sapiens, UniProt P32519 1-619); settings: protein: recombinant; tags: N-terminal GST; dsDNA, one strand shown
How it was run: as §1

EHF = biological target: T5, EHF (Homo sapiens, UniProt Q9NZC4 1-300); settings: protein: recombinant; tags: N-terminal GST; dsDNA, one strand shown
T5 sequence: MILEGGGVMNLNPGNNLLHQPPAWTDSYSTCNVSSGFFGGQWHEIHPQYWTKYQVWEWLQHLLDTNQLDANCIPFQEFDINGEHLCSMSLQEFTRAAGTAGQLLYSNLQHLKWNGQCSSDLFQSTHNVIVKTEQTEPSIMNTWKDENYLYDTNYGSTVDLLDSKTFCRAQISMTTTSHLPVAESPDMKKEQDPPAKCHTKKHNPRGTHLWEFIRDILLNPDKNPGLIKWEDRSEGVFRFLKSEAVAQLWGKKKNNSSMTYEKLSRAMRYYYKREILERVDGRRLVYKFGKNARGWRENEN
How it was run: as §1

SPI1 = SPI1 (Homo sapiens, UniProt P17947 1-270); settings: protein: recombinant; tags: N-terminal GST; dsDNA, one strand shown
How it was run: as §1

SPIB = SPIB (Homo sapiens, UniProt Q01892 1-262); settings: protein: recombinant; tags: N-terminal GST; dsDNA, one strand shown
How it was run: as §1

ELK3 = biological target: T6, ELK3 (Homo sapiens, UniProt P41970 1-407); settings: protein: recombinant; tags: N-terminal GST; dsDNA, one strand shown
T6 sequence: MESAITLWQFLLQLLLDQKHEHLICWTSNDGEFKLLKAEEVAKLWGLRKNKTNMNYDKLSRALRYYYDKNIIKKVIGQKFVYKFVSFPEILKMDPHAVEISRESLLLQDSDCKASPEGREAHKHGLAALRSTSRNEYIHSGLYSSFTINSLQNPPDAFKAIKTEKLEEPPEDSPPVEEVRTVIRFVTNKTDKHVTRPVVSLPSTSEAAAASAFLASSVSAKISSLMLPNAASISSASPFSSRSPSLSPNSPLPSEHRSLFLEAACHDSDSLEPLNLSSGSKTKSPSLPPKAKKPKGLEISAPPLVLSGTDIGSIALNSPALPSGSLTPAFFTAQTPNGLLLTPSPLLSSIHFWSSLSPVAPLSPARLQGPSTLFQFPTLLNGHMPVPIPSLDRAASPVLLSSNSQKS
How it was run: as §1

FEV = biological target: T7, FEV (Homo sapiens, UniProt Q99581 1-238); settings: protein: recombinant; tags: N-terminal GST; dsDNA, one strand shown
T7 sequence: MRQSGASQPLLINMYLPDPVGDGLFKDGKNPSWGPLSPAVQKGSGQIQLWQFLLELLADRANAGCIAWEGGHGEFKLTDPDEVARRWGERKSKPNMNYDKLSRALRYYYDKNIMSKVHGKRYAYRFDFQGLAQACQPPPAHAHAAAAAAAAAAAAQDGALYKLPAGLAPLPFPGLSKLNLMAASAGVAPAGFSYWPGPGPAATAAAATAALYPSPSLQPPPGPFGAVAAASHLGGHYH
How it was run: as §1

ETV5 = ETV5 (Homo sapiens, UniProt P41161 1-510); settings: protein: recombinant; tags: N-terminal GST; dsDNA, one strand shown
How it was run: as §1

HSF1 = HSF1 (Homo sapiens, UniProt Q00613 1-529); settings: protein: recombinant; tags: N-terminal GST; chain copies: 3; dsDNA, one strand shown
How it was run: as §1

ELF4 = ELF4 (Homo sapiens, UniProt Q99607 1-663); settings: protein: recombinant; tags: N-terminal GST; dsDNA, one strand shown
How it was run: as §1

ELK4 = biological target: T8, ELK4 (Homo sapiens, UniProt P28324-2 1-405); settings: protein: recombinant; tags: N-terminal GST; dsDNA, one strand shown
T8 sequence: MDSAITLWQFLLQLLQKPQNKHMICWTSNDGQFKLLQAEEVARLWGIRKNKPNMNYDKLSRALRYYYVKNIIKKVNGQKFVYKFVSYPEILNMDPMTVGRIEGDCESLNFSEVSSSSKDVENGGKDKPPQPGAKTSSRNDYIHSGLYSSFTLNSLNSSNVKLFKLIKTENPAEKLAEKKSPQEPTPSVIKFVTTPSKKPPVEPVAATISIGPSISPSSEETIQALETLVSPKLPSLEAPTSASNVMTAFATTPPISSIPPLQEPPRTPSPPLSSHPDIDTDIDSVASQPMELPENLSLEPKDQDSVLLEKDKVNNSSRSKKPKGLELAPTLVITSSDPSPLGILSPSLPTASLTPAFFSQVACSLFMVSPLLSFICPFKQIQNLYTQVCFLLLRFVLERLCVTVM
How it was run: as §1

ETV2 = biological target: T9, ETV2 (Homo sapiens, UniProt O00321 1-342); settings: protein: recombinant; tags: N-terminal GST; dsDNA, one strand shown
T9 sequence: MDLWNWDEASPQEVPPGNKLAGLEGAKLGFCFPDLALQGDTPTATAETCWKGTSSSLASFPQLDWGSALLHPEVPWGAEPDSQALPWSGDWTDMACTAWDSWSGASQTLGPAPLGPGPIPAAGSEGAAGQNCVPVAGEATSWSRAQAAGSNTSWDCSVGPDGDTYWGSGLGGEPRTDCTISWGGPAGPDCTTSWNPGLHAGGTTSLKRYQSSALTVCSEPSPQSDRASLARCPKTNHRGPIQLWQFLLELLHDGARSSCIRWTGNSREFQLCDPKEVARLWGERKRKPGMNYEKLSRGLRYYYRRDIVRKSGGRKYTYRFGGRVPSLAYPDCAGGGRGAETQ
How it was run: as §1

ELF3 = biological target: T10, ELF3 (Homo sapiens, UniProt P78545 1-371); settings: protein: recombinant; tags: N-terminal GST; dsDNA, one strand shown
T10 sequence: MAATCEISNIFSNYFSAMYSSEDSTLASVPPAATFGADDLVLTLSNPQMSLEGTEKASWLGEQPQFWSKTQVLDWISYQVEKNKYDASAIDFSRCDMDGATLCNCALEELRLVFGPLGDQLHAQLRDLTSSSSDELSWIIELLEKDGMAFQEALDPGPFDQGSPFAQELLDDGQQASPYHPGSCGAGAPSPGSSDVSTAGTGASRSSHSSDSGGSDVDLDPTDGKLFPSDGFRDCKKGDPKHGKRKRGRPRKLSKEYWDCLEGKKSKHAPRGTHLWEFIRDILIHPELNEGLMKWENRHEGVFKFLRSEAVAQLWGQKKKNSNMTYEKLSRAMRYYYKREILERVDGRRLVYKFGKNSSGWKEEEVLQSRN
How it was run: as §1

CRX = CRX (Homo sapiens, UniProt O43186 1-299); settings: protein: recombinant; tags: N-terminal GST; dsDNA, one strand shown
How it was run: as §1

ETV1 = ETV1 (Homo sapiens, UniProt P50549 1-477); settings: protein: recombinant; tags: N-terminal GST; dsDNA, one strand shown
How it was run: as §1

Chain of CRX (O43186 whole entry): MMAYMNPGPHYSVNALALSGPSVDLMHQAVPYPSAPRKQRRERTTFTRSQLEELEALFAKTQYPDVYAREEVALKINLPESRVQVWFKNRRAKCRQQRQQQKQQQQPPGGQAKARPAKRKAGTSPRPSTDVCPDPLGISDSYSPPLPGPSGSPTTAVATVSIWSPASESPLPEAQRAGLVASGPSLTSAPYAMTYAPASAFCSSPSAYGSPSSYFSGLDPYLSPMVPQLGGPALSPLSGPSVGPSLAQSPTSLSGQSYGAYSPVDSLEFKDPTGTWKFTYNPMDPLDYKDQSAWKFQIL
Chain of SPIB (Q01892 whole entry): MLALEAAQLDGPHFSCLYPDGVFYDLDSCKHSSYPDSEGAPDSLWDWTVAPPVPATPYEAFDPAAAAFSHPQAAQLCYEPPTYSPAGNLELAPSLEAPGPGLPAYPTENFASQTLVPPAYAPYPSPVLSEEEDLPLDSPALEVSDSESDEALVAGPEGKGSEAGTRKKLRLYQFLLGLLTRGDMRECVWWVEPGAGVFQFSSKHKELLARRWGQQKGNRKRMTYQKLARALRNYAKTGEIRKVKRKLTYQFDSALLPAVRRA
Chain of ELF4 (Q99607 whole entry): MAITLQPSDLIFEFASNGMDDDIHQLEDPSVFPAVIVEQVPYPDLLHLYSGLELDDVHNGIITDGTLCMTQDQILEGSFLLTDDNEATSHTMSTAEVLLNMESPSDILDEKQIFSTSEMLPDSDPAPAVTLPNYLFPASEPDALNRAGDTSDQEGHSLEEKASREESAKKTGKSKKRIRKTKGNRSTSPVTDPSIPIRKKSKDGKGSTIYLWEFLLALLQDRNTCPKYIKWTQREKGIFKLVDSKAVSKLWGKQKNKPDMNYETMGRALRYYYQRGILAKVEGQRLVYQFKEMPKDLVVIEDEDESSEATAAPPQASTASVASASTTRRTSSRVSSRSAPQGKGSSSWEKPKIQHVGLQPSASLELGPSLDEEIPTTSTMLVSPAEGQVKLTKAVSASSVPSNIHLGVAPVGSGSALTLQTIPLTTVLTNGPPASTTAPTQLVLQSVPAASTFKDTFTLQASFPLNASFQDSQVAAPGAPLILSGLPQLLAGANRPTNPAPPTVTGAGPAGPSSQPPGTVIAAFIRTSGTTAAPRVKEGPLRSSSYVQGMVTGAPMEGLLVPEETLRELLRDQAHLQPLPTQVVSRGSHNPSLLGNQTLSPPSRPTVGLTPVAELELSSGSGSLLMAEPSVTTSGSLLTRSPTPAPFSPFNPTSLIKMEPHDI
Chain of ETV5 (P41161 whole entry): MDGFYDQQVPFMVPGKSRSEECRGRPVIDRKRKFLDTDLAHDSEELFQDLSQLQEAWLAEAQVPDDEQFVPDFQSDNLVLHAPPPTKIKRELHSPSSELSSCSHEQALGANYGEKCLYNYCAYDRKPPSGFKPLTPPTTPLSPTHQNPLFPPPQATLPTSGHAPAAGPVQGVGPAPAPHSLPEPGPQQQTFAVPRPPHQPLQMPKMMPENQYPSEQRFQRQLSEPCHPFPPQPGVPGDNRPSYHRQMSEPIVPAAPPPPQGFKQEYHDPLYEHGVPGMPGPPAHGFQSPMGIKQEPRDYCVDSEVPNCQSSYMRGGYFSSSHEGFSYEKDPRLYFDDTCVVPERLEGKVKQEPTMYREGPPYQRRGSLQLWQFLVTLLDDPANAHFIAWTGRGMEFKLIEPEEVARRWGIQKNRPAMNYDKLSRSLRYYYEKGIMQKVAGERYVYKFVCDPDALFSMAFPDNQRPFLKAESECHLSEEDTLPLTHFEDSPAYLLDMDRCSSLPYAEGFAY
Chain of HSF1 (Q00613 whole entry): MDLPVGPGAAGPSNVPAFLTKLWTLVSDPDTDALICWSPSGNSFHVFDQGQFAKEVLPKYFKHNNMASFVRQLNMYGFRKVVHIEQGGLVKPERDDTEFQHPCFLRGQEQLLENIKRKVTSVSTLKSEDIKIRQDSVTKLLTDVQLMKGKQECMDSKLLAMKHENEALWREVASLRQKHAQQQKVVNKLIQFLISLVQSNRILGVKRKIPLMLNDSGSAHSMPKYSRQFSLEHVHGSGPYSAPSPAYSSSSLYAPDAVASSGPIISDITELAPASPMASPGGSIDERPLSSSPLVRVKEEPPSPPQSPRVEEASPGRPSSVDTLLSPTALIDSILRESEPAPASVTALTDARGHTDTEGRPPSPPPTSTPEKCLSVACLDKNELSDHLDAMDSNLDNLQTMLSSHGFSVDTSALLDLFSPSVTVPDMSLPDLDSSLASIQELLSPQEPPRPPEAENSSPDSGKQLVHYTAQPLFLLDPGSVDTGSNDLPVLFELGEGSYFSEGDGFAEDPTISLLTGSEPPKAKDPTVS
Chain of ELF1 (P32519 whole entry): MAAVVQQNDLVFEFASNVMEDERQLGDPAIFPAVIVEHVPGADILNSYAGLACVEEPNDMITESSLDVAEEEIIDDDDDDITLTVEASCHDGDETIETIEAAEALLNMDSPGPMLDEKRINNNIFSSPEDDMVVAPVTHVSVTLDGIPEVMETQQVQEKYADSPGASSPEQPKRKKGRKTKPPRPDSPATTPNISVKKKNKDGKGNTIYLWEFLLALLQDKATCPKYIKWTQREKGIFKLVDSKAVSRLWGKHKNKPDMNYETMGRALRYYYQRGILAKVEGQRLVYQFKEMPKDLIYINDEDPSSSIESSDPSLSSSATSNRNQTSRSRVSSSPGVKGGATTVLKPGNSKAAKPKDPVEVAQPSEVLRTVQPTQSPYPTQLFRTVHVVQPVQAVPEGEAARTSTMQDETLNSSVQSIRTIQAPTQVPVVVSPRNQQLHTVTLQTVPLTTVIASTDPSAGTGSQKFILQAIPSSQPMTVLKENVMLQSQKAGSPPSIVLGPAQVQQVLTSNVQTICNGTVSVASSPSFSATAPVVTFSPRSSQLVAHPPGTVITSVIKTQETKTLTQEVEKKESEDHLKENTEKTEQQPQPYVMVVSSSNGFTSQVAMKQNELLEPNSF
Chain of ETV1 (P50549 whole entry): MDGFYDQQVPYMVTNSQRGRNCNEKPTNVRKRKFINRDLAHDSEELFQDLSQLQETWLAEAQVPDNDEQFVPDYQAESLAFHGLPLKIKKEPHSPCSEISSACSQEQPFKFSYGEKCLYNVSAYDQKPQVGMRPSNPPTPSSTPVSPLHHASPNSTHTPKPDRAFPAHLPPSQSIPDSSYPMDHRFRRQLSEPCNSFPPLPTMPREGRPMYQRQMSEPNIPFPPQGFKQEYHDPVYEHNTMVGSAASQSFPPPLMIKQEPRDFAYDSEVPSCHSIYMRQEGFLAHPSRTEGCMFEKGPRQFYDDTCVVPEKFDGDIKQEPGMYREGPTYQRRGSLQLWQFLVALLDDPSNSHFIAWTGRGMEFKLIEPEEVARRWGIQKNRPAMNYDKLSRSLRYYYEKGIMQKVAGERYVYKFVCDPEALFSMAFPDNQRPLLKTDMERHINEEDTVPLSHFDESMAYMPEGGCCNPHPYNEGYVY

Sequence	binding signal (FLI1)	binding signal (ELK1)	binding signal (GABPA)	binding signal (ERG)	binding signal (ELF1)	binding signal (EHF)	binding signal (SPI1)	binding signal (SPIB)	binding signal (ELK3)	binding signal (FEV)	binding signal (ETV5)	binding signal (HSF1)	binding signal (ELF4)	binding signal (ELK4)	binding signal (ETV2)	binding signal (ELF3)	binding signal (CRX)	binding signal (ETV1)
ATAGCA	1.17 fold enrichment (6-mer frequency, TF over GST control)	1.14 fold enrichment (6-mer frequency, TF over GST control)	1.19 fold enrichment (6-mer frequency, TF over GST control)	1.19 fold enrichment (6-mer frequency, TF over GST control)	1.14 fold enrichment (6-mer frequency, TF over GST control)	1.13 fold enrichment (6-mer frequency, TF over GST control)	1.11 fold enrichment (6-mer frequency, TF over GST control)	1.18 fold enrichment (6-mer frequency, TF over GST control)	1.15 fold enrichment (6-mer frequency, TF over GST control)	1.13 fold enrichment (6-mer frequency, TF over GST control)	1.17 fold enrichment (6-mer frequency, TF over GST control)	1.02 fold enrichment (6-mer frequency, TF over GST control)	1.16 fold enrichment (6-mer frequency, TF over GST control)	1.15 fold enrichment (6-mer frequency, TF over GST control)	1.13 fold enrichment (6-mer frequency, TF over GST control)	1.25 fold enrichment (6-mer frequency, TF over GST control)	1.07 fold enrichment (6-mer frequency, TF over GST control)	1.1 fold enrichment (6-mer frequency, TF over GST control)
ATTGAA	1.07 fold enrichment (6-mer frequency, TF over GST control)	1.16 fold enrichment (6-mer frequency, TF over GST control)	1.07 fold enrichment (6-mer frequency, TF over GST control)	1.05 fold enrichment (6-mer frequency, TF over GST control)	1.06 fold enrichment (6-mer frequency, TF over GST control)	1.03 fold enrichment (6-mer frequency, TF over GST control)	1.04 fold enrichment (6-mer frequency, TF over GST control)	1.09 fold enrichment (6-mer frequency, TF over GST control)	1.11 fold enrichment (6-mer frequency, TF over GST control)		1.05 fold enrichment (6-mer frequency, TF over GST control)	1.01 fold enrichment (6-mer frequency, TF over GST control)	1.01 fold enrichment (6-mer frequency, TF over GST control)	1.06 fold enrichment (6-mer frequency, TF over GST control)	1 fold enrichment (6-mer frequency, TF over GST control)	1.07 fold enrichment (6-mer frequency, TF over GST control)	1.06 fold enrichment (6-mer frequency, TF over GST control)	1.15 fold enrichment (6-mer frequency, TF over GST control)
